The structures appear in SMILES notation. Records with an inconclusive call do not appear. Calls of active or inactive are those of the source. The call rests on the fitted dose curve; in most records, active means well fitted cell-killing curve with a large enough effect in the repeat runs; inconclusive means weak or mixed curves, or effect the other way; inactive means no such curve, though single readings can be large or run the other way.

A short description of the assay: qHTS assay to identify small molecule agonists of the estrogen receptor alpha (ER-alpha) signaling pathway in the presence of an antagonist - cell viability counter screen (AID 1259386).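 Further: cells exposed to compounds for 22 h at 37 °C before the viability read; nearly all actives have a fitted effect of over 30% in size.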 As to conditions: VM7Luc4E2 viability, CellTiter-Fluor fluorescence, 22 h; series mostly up to 92.4 µM. From the text: National Center for Advancing Translational Sciences [NCATS]
NIH Chemical Genomics Center [NCGC]
U.S. Environmental Protection Agency [EPA]
National Institutes of Environmental Health Sciences [NIEHS]
National Toxicology Program [NTP]
U.S. Food and Drug Administration [FDA]
Estrogen receptor (ER), a member of nuclear hormone receptor plays an important role in development, metabolic homeostasis and reproduction. Two subtypes of ER, ER-alpha and ER-beta, have similar expression patterns with some uniqueness in both types. Endocrine disrupting chemicals (EDCs) and their interactions with steroid hormone receptors like ER causes disruption of normal endocrine function. Therefore, it is important to understand the effect of environmental chemicals in ER signaling pathway. For identifying ER agonists, VM7Luc4E2 cell line has been used in the current assay.
VM7Luc4E2 cell line (provided by Denison MS, University of California) endogenously expresses full-length ER-alpha and is stably transfected with a plasmid containing four estrogen responsive elements (ERE) upstream of a luciferase reporter gene. This current screening for measuring luciferase reporter gene activity using VM7Luc4E2 cells against Tox21 10K library collection is a confirmation study on agonist mode screening in presence of ER-antagonist (ICI-182,780) at 10.0nM final concentration. The cytotoxicity of the compounds was tested in parallel by measuring the cell viability using CellTiter-Fluor assay system (Promega, Madison, WI) in the same wells.
Tox21 Assay Protocol Summary:
VM7Luc4E2 cells were cultured in phenol red free assay medium containing 10% charcoal stripped FBS for 5 days prior to the assay. The cells were dispensed at 4,000 cells in 4uL of assay medium per well into white wall/solid-bottom 1536-well plates (Corning Life Sciences, Corning, NY) using a Multidrop Combi (Thermo Fisher Scientific Inc., Waltham, MA) dispenser. After the assay plates were incubated at 37C and 5% CO2 for 24hr, 1uL of 10.0nM (final concentration) ICI-182,780 or assay buffer was added using two separate tips of Flying Reagent Dispenser (FRD, Aurora Discovery, San Diego, CA). Then 23nL of compounds dissolved in DMSO at 15 concentrations and positive controls or DMSO only was transferred to the assay plates by a Pintool station (Wako, San Diego, CA). The assay plates were incubated at 37C and 5% CO2 for 22hr. After 21hr incubation at 37C, 1uL/well CellTiter-Fluor reagent (Promega Corporation, Madison, WI) was added to each well using FRD and after 1hr incubation at 37C and 5% CO2, the fluorescence signal was measured on ViewLux plate reader (PerkinElmer, Shelton, CT).
As for `Cc1ccccc1C(=O)O`, the result was inactive.

For the compound `CCN1CCCC1CNC(=O)c1cc(S(N)(=O)=O)ccc1OC` (stereo not given), the outcome was inactive.

Take `CCC(=O)Nc1cccc(N)c1`: the outcome was inactive.

In the case of `CC(C)N1C(=O)c2ccccc2C1=O`, the result was inactive.

As to `C=CCn1c(=O)n([C@@H]2O[C@H](CO)[C@@H](O)[C@H]2O)c2nc(N)[nH]c(=O)c21`, the outcome was inactive.

With `CC(C)(O)c1ccccc1`, the outcome was inactive.

As for `O=C(O)/C=C/c1ccc(/C=C/C(=O)O)cc1`, the outcome was inactive.

On to `C1C2OC2C2C1C1CC2C2OC12` (stereo not given), for which the outcome was inactive.

As for `Nc1nc2c(ncn2CCC(CO)CO)c(=O)[nH]1`, the result was inactive.

`COc1ccc(NC(C)=O)cc1`: the result was inactive.

For the compound `Cc1ccc(N)cc1[N+](=O)[O-]`, the result was inactive.

As for `CCCCCCCCC=O`, the outcome was inactive.

As to `CC1=CCC2C(C1)C2(C)C` (stereo not given), the outcome was inactive.

For the compound `NCCN1CCNC1=O`, the result was inactive.

Regarding `COC(C(=O)O)c1ccccc1` (stereo not given), the result was inactive.

Turning to `CCCCCCCCN(C)CCCCCCCC`, the outcome was inactive.

For `O=C(O)C(O)[C@H](O)[C@@H](O)[C@H](O)[C@H](O)CO` (stereo not given in full), the result was inactive.

With `COc1nc(C)nc(N)n1`, the result was inactive.

Take `CCN1CCN(c2cc3c(cc2F)c(=O)c(C(=O)O)cn3C2CC2)CC1`: the outcome was inactive.

With `CCC(C(=O)NC(N)=O)c1ccccc1` (stereo not given), the outcome was inactive.

For `CN(C)C(=O)C(CCN1CCC(O)(c2ccc(Cl)cc2)CC1)(c1ccccc1)c1ccccc1`, the outcome was inactive.

Regarding `CC(CCO)CCCC(C)(C)O` (stereo not given), the outcome was inactive.

Regarding `C(=C(c1ccccc1)c1ccccc1)c1ccccc1`, the outcome was inactive.

Consider `COc1ccc(COC=O)cc1`, for which the outcome was inactive.

With `CC(C)(C)C(=O)/C=C/c1ccc(Cl)cc1`, the result was inactive.

As for `C=C(C)[C@H]1CC=C(C)CC1`, the result was inactive.

As for `CCCCCCC(=O)OCC`, the result was inactive.

`CCOC(=O)[C@H](CCc1ccccc1)N[C@@H](C)C(=O)N1CCC[C@H]1C(=O)O`: the outcome was inactive.

For the compound `O=S(=O)(O)c1ccccc1O`, the outcome was inactive.

As to `COc1cccc(Br)c1`, the result was inactive.

Turning to `CCCCC1CCCCC(=O)O1` (stereo not given), the outcome was inactive.

For `O=C(O)Cc1cc(I)c(Oc2cc(I)c(O)c(I)c2)c(I)c1`, the result was inactive.

`NC(N)=NS(=O)(=O)c1ccc(N)cc1`: the outcome was inactive.

On to `CCCCc1ccc(N)cc1`, for which the result was inactive.

`CCCOc1ccccc1-c1nc2n[nH]nc2c(=O)[nH]1`: the outcome was inactive.

Take `Cc1c(F)cc2c(=O)c(C(=O)O)cn3c2c1CCC3C` (stereo not given): the outcome was inactive.

As to `CCCC(=O)O[C@]1(C(=O)CCl)[C@@H](C)C[C@H]2[C@@H]3CCC4=CC(=O)C=C[C@]4(C)[C@@]3(F)C(=O)C[C@@]21C`, the outcome was inactive.

Regarding `CC(C)COC(=O)C(C)C`, the result was inactive.

Regarding `COc1cc(O)cc(O)c1`, the result was inactive.

Take `CCCCCOC(=O)Nc1nc(=O)n([C@@H]2O[C@H](C)[C@@H](O)[C@H]2O)cc1F`: the outcome was inactive.

The values above are taken from PubChem BioAssay (Tox21).
